Eight compounds from PubChem BioAssay (NCI) can be followed below.

“And” between values parts separate entries of the source, which are not always exact repeats. Equal entries are not always repeated. This is part of a sample that, as a whole, favours compounds with a hit. Of some 79,000 tested, about 15% had one in any assay. The source holds several records for some structures; these can differ, active in one and inactive in another. The source made the active and inactive calls. No stated cut-off is given here; in the data, active means growth inhibition above about 70%; inactive means the rest.

Test [1] in a line: NCI Yeast Anticancer Drug Screen. Data for the rad50 strain (AID 155).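 Further: 0% = growth of vehicle-only cultures of the same strain.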 The note with it: S. cerevisiae rad50 strain growth inhibition, stronger effect = higher value. The method in brief:
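Inhibition values express reduced yeast growth in compound-treated cultures relative to vehicle-treated controls.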

A short description of test [2]: NCI Yeast Anticancer Drug Screen. Data for the mec2-1 strain (AID 157). The note with it: S. cerevisiae mec2-1 strain, stronger effect = higher value. A digest of the protocol: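 Test agents were screened against the mec2-1 yeast strain, with defined DNA repair or cell cycle alteration. Growth was scored as inhibition against vehicle-only controls.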
The nature of test [3]: NCI Yeast Anticancer Drug Screen. Data for the sgs1 mgt1 strain (AID 161).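 Further: 0% = growth of cultures given vehicle only.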 The note with it: S. cerevisiae sgs1 mgt1 strain, stronger effect = higher value. The method in brief:
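Genetically altered yeast, compound exposure, growth inhibition relative to vehicle.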

Test [4] in a line: NCI Yeast Anticancer Drug Screen. Data for the cln2 rad14 strain (AID 165).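 Further: 0% = growth equal to vehicle treated cultures.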 The note with it: S. cerevisiae cln2 rad14 strain, stronger effect = higher value. The method in brief: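 Growth of compound-exposed yeast (cln2 rad14 genotype) measured and expressed as inhibition relative to vehicle.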
Test [5] can be described thus: NCI Yeast Anticancer Drug Screen. Data for the bub3 strain (AID 167). As to conditions: S. cerevisiae bub3 mutant strain, stronger effect = higher value. The method in brief:
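Steps: expose the mutant yeast strain to compound; grow alongside vehicle-treated cultures; measure growth; express inhibition against the vehicle cultures.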

A short description of test [6]: NCI Yeast Anticancer Drug Screen. Data for the mlh1 rad18 strain (AID 175). As to conditions: S. cerevisiae mlh1 rad18 strain growth inhibition, stronger effect = higher value. A digest of the protocol: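 In this whole-cell yeast screen, a strain with altered DNA damage repair is challenged with compound, and its growth is measured against matched vehicle-treated controls.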

Setting [7] is: at 5.0 µM (retest, dose inferred, filed as 0.5).
[8] abbreviates: at 50.0 µM (retest, dose inferred, filed as 5.0).

Take `N=S(c1ccccc1[N+](=O)[O-])c1ccccc1[N+](=O)[O-]`: the growth inhibition in test [1] (setting [7]) was 13% (inactive) and 8% (inactive); in test [1] (setting [8]) it was 4% (inactive) and 52% (inactive); in test [1] (at 50.0 µM) it was 68.2% (inactive) and 54.1% (inactive); in test [2] (setting [7]), 2% (inactive) and 7% (inactive); in test [2] (setting [8]), 15% (inactive) and 53% (inactive); in test [2] (at 50.0 µM), 17.4% (inactive) and 22.4% (inactive). The growth inhibition in test [3] (setting [7]) is -24% (inactive) and 32% (inactive); in test [3] (setting [8]) it was 39% (inactive) and 77% (active); in test [3] (at 50.0 µM), 69.5% (inactive) and 75.5% (active); in test [4] (setting [7]), 8% (inactive) and 6% (inactive); in test [4] (setting [8]) it was 9% (inactive) and 49% (inactive); in test [4] (at 50.0 µM) it was 25.3% (inactive) and 61.9% (inactive). Besides, the growth inhibition is -7% (inactive) and 2% (inactive) in test [5] (setting [7]); -6% (inactive) and 73% (active) in test [5] (setting [8]); 36.9% (inactive) and 26.8% (inactive) in test [5] (at 50.0 µM); -14% (inactive) and 20% (inactive) in test [6] (setting [7]); -1% (inactive) and 83% (active) in test [6] (setting [8]); 79.8% (active) and 76.3% (active) in test [6] (at 50.0 µM).
In the case of `Oc1cccc2c1-c1ccccc1C2`, the growth inhibition is -6% (inactive) in test [1] (setting [7]); 96% (active) in test [1] (setting [8]); 98.8% (active) in test [1] (at 50.0 µM); 1% (inactive) in test [2] (setting [7]); 92% (active) in test [2] (setting [8]); 98.9% (active) in test [2] (at 50.0 µM). In addition, the growth inhibition is -7% (inactive) in test [3] (setting [7]); 97% (active) in test [3] (setting [8]); 98.4% (active) in test [3] (at 50.0 µM); -4% (inactive) in test [4] (setting [7]); 83% (active) in test [4] (setting [8]); 96.8% (active) in test [4] (at 50.0 µM). The growth inhibition is 32% (inactive) in test [5] (setting [7]); 97% (active) in test [5] (setting [8]); 98.4% (active) in test [5] (at 50.0 µM); 9% (inactive) in test [6] (setting [7]); 98% (active) in test [6] (setting [8]); 98.1% (active) in test [6] (at 50.0 µM).
Take `CN(C)Cc1c(O)ccc2ccccc12`: the growth inhibition in test [1] (setting [7]) is 2% (inactive); in test [1] (setting [8]) it was 89% (active); in test [1] (at 50.0 µM), -32.9% (inactive) and 45% (inactive); in test [2] (setting [7]), 1% (inactive); in test [2] (setting [8]) it was 98% (active); in test [2] (at 50.0 µM) it was -33% (inactive) and 90.2% (active). For the same compound, the growth inhibition was 2% (inactive) in test [3] (setting [7]); 97% (active) in test [3] (setting [8]); -52.2% (inactive) and 43.4% (inactive) in test [3] (at 50.0 µM); -6% (inactive) in test [4] (setting [7]); 96% (active) in test [4] (setting [8]); -18.8% (inactive) and 85.1% (active) in test [4] (at 50.0 µM). For the same compound, the growth inhibition is 0% (inactive) in test [5] (setting [7]); 97% (active) in test [5] (setting [8]); -32.4% (inactive) and 23.8% (inactive) in test [5] (at 50.0 µM); 2% (inactive) in test [6] (setting [7]); 99% (active) in test [6] (setting [8]); -32.2% (inactive) and 39.2% (inactive) in test [6] (at 50.0 µM).
`O=NC1C(Cl)C2CC1C1C(Br)C(Br)CC21` (centres undefined): the growth inhibition in test [1] (setting [7]) is 4% (inactive) and 3% (inactive); in test [1] (setting [8]), 4% (inactive) and 46% (inactive); in test [1] (at 50.0 µM), 3.2% (inactive) and 55.5% (inactive) and 48.2% (inactive); in test [2] (setting [7]), 23% (inactive) and 4% (inactive); in test [2] (setting [8]) it was 2% (inactive) and 22% (inactive); in test [2] (at 50.0 µM), 1.4% (inactive) and 32.1% (inactive) and 34% (inactive). Besides, the growth inhibition was -3% (inactive) and -2% (inactive) in test [3] (setting [7]); 2% (inactive) and 29% (inactive) in test [3] (setting [8]); 19.9% (inactive) and 66.5% (inactive) and 56.3% (inactive) in test [3] (at 50.0 µM); 1% (inactive) and 0% (inactive) in test [4] (setting [7]); 1% (inactive) and 16% (inactive) in test [4] (setting [8]); -26.6% (inactive) and 7.1% (inactive) and 6.65% (inactive) in test [4] (at 50.0 µM). Further, the growth inhibition is 4% (inactive) and 0% (inactive) in test [5] (setting [7]); -7% (inactive) and 7% (inactive) in test [5] (setting [8]); -5.1% (inactive) and 11.2% (inactive) and 8.2% (inactive) in test [5] (at 50.0 µM); 6% (inactive) and 4% (inactive) in test [6] (setting [7]); 31% (inactive) and 52% (inactive) in test [6] (setting [8]); 30.6% (inactive) and 69.8% (inactive) and 59.1% (inactive) in test [6] (at 50.0 µM).
As for `O=C(O)c1ccccc1C(=O)O`, the growth inhibition in test [1] (setting [7]) is -3% (inactive); in test [1] (setting [8]) it was 8% (inactive); in test [1] (at 50.0 µM), -29.7% (inactive) and 15.6% (inactive); in test [2] (setting [7]) it was -3% (inactive); in test [2] (setting [8]) it was 4% (inactive); in test [2] (at 50.0 µM), -14.8% (inactive) and 5.1% (inactive). The growth inhibition in test [3] (setting [7]) was 0% (inactive); in test [3] (setting [8]) it was 7% (inactive); in test [3] (at 50.0 µM) it was 4.95% (inactive) and -23.6% (inactive); in test [4] (setting [7]), 4% (inactive); in test [4] (setting [8]), 7% (inactive); in test [4] (at 50.0 µM), 21.1% (inactive) and 54.1% (inactive). For the same compound, the growth inhibition in test [5] (setting [7]) was 2% (inactive); in test [5] (setting [8]), -6% (inactive); in test [5] (at 50.0 µM) it was -7.45% (inactive) and -11.4% (inactive); in test [6] (setting [7]), -2% (inactive); in test [6] (setting [8]), 7% (inactive); in test [6] (at 50.0 µM), -5.8% (inactive) and 7% (inactive).
Take `O=C1C=CC(=O)C(C2OC(=O)C(Br)=C2Br)=C1` (centres undefined): the growth inhibition was -14% (inactive) in test [1] (setting [7]); 18% (inactive) in test [1] (setting [8]); 6.95% (inactive) in test [1] (at 50.0 µM); -21% (inactive) in test [2] (setting [7]); -17% (inactive) in test [2] (setting [8]); 5.5% (inactive) in test [2] (at 50.0 µM). The growth inhibition is -18% (inactive) in test [3] (setting [7]); -1% (inactive) in test [3] (setting [8]); -3.45% (inactive) in test [3] (at 50.0 µM); -10% (inactive) in test [4] (setting [7]); -10% (inactive) in test [4] (setting [8]); -17.7% (inactive) in test [4] (at 50.0 µM). For the same compound, the growth inhibition is -9% (inactive) in test [5] (setting [7]); 7% (inactive) in test [5] (setting [8]); 13.6% (inactive) in test [5] (at 50.0 µM); -25% (inactive) in test [6] (setting [7]); 46% (inactive) in test [6] (setting [8]); 12.4% (inactive) in test [6] (at 50.0 µM).
Regarding `COc1ccc(N/N=C(\CCN(C)C)c2ccccc2)cc1`, the growth inhibition is 7% (inactive) in test [1] (setting [7]); 51% (inactive) in test [1] (setting [8]); 80.7% (active) in test [1] (at 50.0 µM); -2% (inactive) in test [2] (setting [7]); 40% (inactive) in test [2] (setting [8]); 3.7% (inactive) in test [2] (at 50.0 µM). The growth inhibition in test [3] (setting [7]) is 16% (inactive); in test [3] (setting [8]), 61% (inactive); in test [3] (at 50.0 µM) it was 56.9% (inactive); in test [4] (setting [7]), 6% (inactive); in test [4] (setting [8]) it was 32% (inactive); in test [4] (at 50.0 µM), 57.9% (inactive). Further, the growth inhibition in test [5] (setting [7]) was -6% (inactive); in test [5] (setting [8]), 78% (active); in test [5] (at 50.0 µM), 49.2% (inactive); in test [6] (setting [7]), 12% (inactive); in test [6] (setting [8]), 78% (active); in test [6] (at 50.0 µM) it was 94.8% (active).
Turning to `NC1=C(Cl)C(=O)c2ccccc2C1=O`, the growth inhibition is 6% (inactive) and 9% (inactive) in test [1] (setting [7]); 97% (active) and 99% (active) in test [1] (setting [8]); 87.5% (active) and 98.2% (active) in test [1] (at 50.0 µM); 0% (inactive) and -30% (inactive) in test [2] (setting [7]); 93% (active) and 98% (active) in test [2] (setting [8]); 79.8% (active) and 93.6% (active) in test [2] (at 50.0 µM). The growth inhibition in test [3] (setting [7]) was 7% (inactive) and 10% (inactive); in test [3] (setting [8]), 95% (active) and 97% (active); in test [3] (at 50.0 µM), 91.4% (active) and 97.8% (active); in test [4] (setting [7]), 15% (inactive) and 4% (inactive); in test [4] (setting [8]), 61% (inactive) and 97% (active); in test [4] (at 50.0 µM), 76.7% (active) and 78.8% (active). Further, the growth inhibition in test [5] (setting [7]) is 16% (inactive) and 7% (inactive); in test [5] (setting [8]) it was 97% (active) and 98% (active); in test [5] (at 50.0 µM), 84.3% (active) and 95.5% (active); in test [6] (setting [7]), 8% (inactive) and 7% (inactive); in test [6] (setting [8]) it was 96% (active) and 98% (active); in test [6] (at 50.0 µM), 88.5% (active) and 95.5% (active).
